Bioassay records as filed in PubChem.
MazF activator: activators of E. coli MazEF toxin-antitoxin RNase | P0AE70 | activation, % at 20 µM | AID 504720 | 350,000 tested, 0.32% active | FAM/BHQ RNA-DNA oligo cleavage fluorescence, 5 h; in the data active = activation above about 50%
Target sequence (P0AE70 whole entry, looked up): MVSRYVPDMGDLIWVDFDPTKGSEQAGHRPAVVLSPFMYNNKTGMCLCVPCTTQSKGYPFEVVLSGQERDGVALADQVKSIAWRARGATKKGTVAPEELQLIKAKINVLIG
Sa ugtP lethal: growth inhibition of S. aureus ugtP deletion strain; 330,000 tested, 0.54% active; S. aureus RN4220 ugtP deletion, OD600 growth, 16 h; growth inhibition, % (test concentration not listed); in the data active = growth inhibition above about 68%
BJeLR lethal: kills HRASV12-expressing BJeLR cells; 300,000 tested, 0.17% active; AID 1554; BJeLR (HRASV12) viability, CellTiter-Glo ATP luminescence, 48 h; inhibition, % (concentration not given with the values); in the data active = inhibition above about 50%
PriA SSB inh: blocks PriA binding to SSB C-terminal tail | inhibition, % at 33 µM | AlphaScreen SSBct-PriA binding, biotinylated peptide | 430,000 tested, 0.6% active; in the data active = inhibition mostly above about 37%, no sharp cut-off; inactive = mostly below about 20%
RN4220 kill: kills Staphylococcus aureus RN4220 | 330,000 tested, 0.33% active | inhibition, % (concentration not given with the values) | S. aureus RN4220 growth, OD600, 16 h | AID 1259311; in the data active = inhibition above about 85%
Numbers stand for hits; i = inactive; nt = no result given; ! = not active in a repeat. In the library only some 1.2% were active in any assay of this set; here they are far more common.

SMILES	MazF activator	Sa ugtP lethal	BJeLR lethal	PriA SSB inh	RN4220 kill
CCC(=O)c1ccc(OCC(O)CNCCc2ccc(Cl)cc2)cc1 (stereo unspecified)	i	i	i	40	i
O=C(Nc1cccc(Cl)c1N1CCCC1)c1cc2ccccc2o1	i	89	i	i	i
Cc1csc(C(=O)NCc2nn(CCN3CCCC3)c(=O)c3ccccc23)c1	nt	nt	nt	45	nt
Cc1cc(C)c(NC(=O)COc2nncc3ccccc23)c(C)c1	i	i	i	i	i
O=S1(=O)CCOC[C@H](CC2CCCCC2)N1Cc1cccc(C(F)(F)F)c1	i	nt	i	i	nt
O=C(NC1CCCC1)c1cnn2c(C(F)(F)F)cc(-c3ccc4c(c3)OCO4)nc12	76	i	i	i	i
CC(=O)Oc1cccc2c1C(=O)c1c(OC(C)=O)cc(C(=O)O)cc1C2=O	257	nt	i	i	nt
NC(CO)C(=O)NNCc1ccc(O)c(O)c1O (stereo unspecified)	223	nt	i	i	nt
NS(=O)(=O)c1ccc(CCNC(=O)CCCCCn2c(=O)[nH]c3ccsc3c2=O)cc1	nt	nt	nt	i	nt
Cc1ccccc1C(=O)Nc1nc(-c2ccccc2)ns1	nt	nt	nt	i	nt
COc1ccccc1N1CCN(C(=O)c2csc(Nc3ccccc3)n2)CC1	nt	nt	nt	24	nt
O=C(C1CC1(c1ccccc1)c1ccccc1)N1CCOCC1 (stereo unspecified)	i	i	i	55	i
COC(=O)/C(=C/Nc1cccc2ccccc12)[N+](=O)[O-]	i	i	i	nt	i
Cc1cc(NC(=O)CSc2nccn2-c2cccc(C)c2C)no1	i	i	i	i	i
Nc1ccc(N(c2ccccc2)c2ccc(N)cc2)cc1	i	i	i	42	i
N#C/C(=C\c1ccccc1[N+](=O)[O-])C(=O)NCc1ccccc1	i	i	i	i	i
O=C(NCCn1ccnc1-c1ncccn1)C1(c2ccccc2)CCOCC1	nt	nt	nt	40	nt
CCc1c(C)nc(SCC(=O)Nc2ccc(Br)cc2)[nH]c1=O	i	i	i	100.6	i
Cc1ccc(N(C(C)C(=O)Nc2ccc3c(c2)OCO3)S(C)(=O)=O)cc1 (stereo unspecified)	i	i	i	i	i
Cn1c(=O)c2c(-c3ccccc3)n(-c3ccccc3)cc2n(C)c1=O	i	nt	nt	nt	nt
O=C(CSc1nnc(-c2ccccc2)c(-c2ccccc2)n1)Nc1ncc(Cl)cc1Cl	i	i	i	i	i
CSc1nnc(N2C(=O)C(O)=C(C(=O)c3ccc(C)o3)C2c2ccc(C)cc2)s1 (stereo unspecified)	254	i	i	i	i
CCOc1ccc2nc(N(CCN(C)C)C(=O)c3cc4ccccc4cc3OC)sc2c1	i	i	i	44!	i
O=C(Cn1cncn1)NN=Cc1cc([N+](=O)[O-])ccc1O	nt	i	nt	40	88
NC(=O)c1oc2ccccc2c1NC(=O)c1cc(=O)c2ccccc2o1	nt	nt	nt	i	nt
SMILES	MazF activator	Sa ugtP lethal	BJeLR lethal	PriA SSB inh	RN4220 kill
Cc1csc(NC(=O)CSc2ncc(-c3ccc(Cl)cc3)n2C)n1	nt	nt	nt	i	nt
CCOc1ccc2c(c1)c1nc3ccccc3nc1n2C	98	i	i	i	i
O=c1c2cc(Br)ccc2nc(-c2ccc(Cl)cc2)n1O	i	99.1	i	i	98.5
CC1CCC(=NNc2ccc(C(F)(F)F)cc2[N+](=O)[O-])CC1 (stereo unspecified)	i	i	i	72.8	i
CN(c1ccccc1)S(=O)(=O)c1ccc(C(=O)Nc2nc(-c3ccc(Br)s3)cs2)cc1	nt	nt	nt	i	nt
O=C(NCc1cccnc1)c1cc([N+](=O)[O-])ccc1N1CCOCC1	i	i	i	i	i
Cc1ccc(CNC(=O)CN2C(=O)COc3ccc(C)cc32)cc1	i	i	i	39	i
Cc1ccc2nc(N3C(=O)C(O)=C(C(=O)c4cc5ccccc5o4)C3c3cccs3)sc2c1 (stereo unspecified)	80	nt	i	i	nt
Cc1cc(Cl)n2c(nc3ccccc32)c1C#N	i	i	61	i	i
CC(C)(C)NC(=O)NC(=O)COC(=O)c1cccc(OC(F)F)c1	i	i	i	i	i
CCOc1cc(N(CC)CC)ccc1/C=C(/C#N)c1nc2ccccc2[nH]1	132	i	i	i	i
OCC1OC(n2ccc3c2ncn2ncnc32)C(O)C1O (stereo unspecified)	i	nt	nt	nt	nt
Cc1ccc(C(=O)ONc2ccc(N=NC(=O)c3ccccc3O)cc2)cc1	i	i	i	i	i
CS(=O)(=O)c1ccc(CC(=O)Nc2nnc(Cc3ccc4c(c3)OCCO4)o2)cc1	nt	nt	nt	47	nt
Cn1cc(/C=C(\C#N)C(=O)Nc2cccc([N+](=O)[O-])c2)c2ccccc21	i	i	i	i	i
CCOc1cc(NS(=O)(=O)c2cc(C)c(C)cc2OC)ncn1	nt	nt	nt	i	nt
Nc1ccc(Br)c2cccnc12	i	i	i	i	i
COc1ccc(-c2csc(CN3CCN(C(=O)c4ccc(Br)o4)CC3)n2)cc1	nt	nt	nt	44	nt
Cc1ccc(CNC(=O)C2CC(c3ccccc3F)=NO2)cc1 (stereo unspecified)	i	i	i	i	i
COc1ccc(NC(=S)NCc2ccc3c(c2)cc(C)n3C)cc1	i	i	i	75	i
CN1CCN(c2c(F)cc3c(=O)c(C(=O)O)cn4c3c2SCC4)CC1	i	99	i	i	99
COc1ccc(-c2csc(NC(=O)c3ccc(S(=O)(=O)N4CCc5ccccc5C4)cc3)n2)cc1	i	i	i	i	i
CCc1ccc(NSc2ccccc2[N+](=O)[O-])cc1	i	i	i	65	i
CCOc1ccccc1NC(=O)CSc1nccn1-c1ccc(C(=O)NCc2cccs2)cc1	nt	nt	nt	40	nt
Cc1sc2ncnc(N/N=C/c3ccccc3O)c2c1C	i	nt	81	nt	nt
SMILES	MazF activator	Sa ugtP lethal	BJeLR lethal	PriA SSB inh	RN4220 kill
CN(C)S(=O)(=O)c1cccc(NC(=S)N/N=C/c2cc(Br)ccc2O)c1	i	nt	i	nt	nt
COc1ccccc1NC(=S)NCc1ccc2c(c1)cc(C)n2C	i	i	i	88	i
Cc1ccc(-c2cn(S(=O)(=O)c3cccc4nsnc34)nc2N)cc1	i	i	i	i	i
COc1ccc(/C=C2\NC(=S)N(CC3CCCO3)C2=O)c(OC)c1 (stereo unspecified)	i	i	i	i	i
COc1cc2cc(/C=C/C(=O)c3ccco3)c(Cl)nc2cc1OC	267	i	i	i	i
CCC[C@@H](CN1CCC[C@H]1CN1C(N)=NC[C@@H]1Cc1ccccc1)N1C[C@@H](Cc2ccccc2)N(CCc2ccc(Cl)c(Cl)c2)C1=N	i	nt	nt	i	nt
COc1ccc(N2CCN(Cc3csc(C)c3-c3ccc(C)cc3)CC2)cc1	i	i	i	90.6	i
C=C(C)C(O)CC/C(C)=C/Cc1c(O)ccc(C(=O)/C=C/c2ccc(O)cc2)c1O (stereo unspecified)	i	91	nt	i	99
O=C(NC(c1ccccc1)c1ccccc1)N(Cc1cnc2ccccn12)c1ccccc1	nt	nt	nt	44	nt
CC(NS(=O)(=O)c1ccc([N+](=O)[O-])cc1)C(=O)NN (stereo unspecified)	i	i	i	i	i
COc1ccc(Nc2nc(Nc3ccc4c(c3)OCO4)nc(N3CCOCC3)n2)cc1	nt	nt	nt	38	nt
O=Cc1ccc(Oc2cc(-c3ccccc3)nc(-c3ccccc3)n2)cc1	i	100	i	i	i
COc1cccc2cc(C(=O)NCCn3ccnc3-c3cccnc3)oc12	nt	nt	nt	i	nt
COc1ccc(OC)c(Nc2nc(CC(=O)NCCc3c[nH]c4ccccc34)cs2)c1	nt	nt	nt	16.0	nt
